# Values without a mark were called inactive.
# Key:
# Assay in all cases: log2 ratio of Biotin-Ahx-Ub-VS probe labelling (fragment/DMSO); higher = less target engagement (more negative = stronger competition), active = hit call of the paper (q ≤ 0.05, log2 ratio ≤ -1)
# Settings in all cases: compound concentration: 200 uM; treatment time: 3 h
# [1] = biological target: T1, ALG13 (UniProt Q9NP73)
# T1 sequence (whole entry): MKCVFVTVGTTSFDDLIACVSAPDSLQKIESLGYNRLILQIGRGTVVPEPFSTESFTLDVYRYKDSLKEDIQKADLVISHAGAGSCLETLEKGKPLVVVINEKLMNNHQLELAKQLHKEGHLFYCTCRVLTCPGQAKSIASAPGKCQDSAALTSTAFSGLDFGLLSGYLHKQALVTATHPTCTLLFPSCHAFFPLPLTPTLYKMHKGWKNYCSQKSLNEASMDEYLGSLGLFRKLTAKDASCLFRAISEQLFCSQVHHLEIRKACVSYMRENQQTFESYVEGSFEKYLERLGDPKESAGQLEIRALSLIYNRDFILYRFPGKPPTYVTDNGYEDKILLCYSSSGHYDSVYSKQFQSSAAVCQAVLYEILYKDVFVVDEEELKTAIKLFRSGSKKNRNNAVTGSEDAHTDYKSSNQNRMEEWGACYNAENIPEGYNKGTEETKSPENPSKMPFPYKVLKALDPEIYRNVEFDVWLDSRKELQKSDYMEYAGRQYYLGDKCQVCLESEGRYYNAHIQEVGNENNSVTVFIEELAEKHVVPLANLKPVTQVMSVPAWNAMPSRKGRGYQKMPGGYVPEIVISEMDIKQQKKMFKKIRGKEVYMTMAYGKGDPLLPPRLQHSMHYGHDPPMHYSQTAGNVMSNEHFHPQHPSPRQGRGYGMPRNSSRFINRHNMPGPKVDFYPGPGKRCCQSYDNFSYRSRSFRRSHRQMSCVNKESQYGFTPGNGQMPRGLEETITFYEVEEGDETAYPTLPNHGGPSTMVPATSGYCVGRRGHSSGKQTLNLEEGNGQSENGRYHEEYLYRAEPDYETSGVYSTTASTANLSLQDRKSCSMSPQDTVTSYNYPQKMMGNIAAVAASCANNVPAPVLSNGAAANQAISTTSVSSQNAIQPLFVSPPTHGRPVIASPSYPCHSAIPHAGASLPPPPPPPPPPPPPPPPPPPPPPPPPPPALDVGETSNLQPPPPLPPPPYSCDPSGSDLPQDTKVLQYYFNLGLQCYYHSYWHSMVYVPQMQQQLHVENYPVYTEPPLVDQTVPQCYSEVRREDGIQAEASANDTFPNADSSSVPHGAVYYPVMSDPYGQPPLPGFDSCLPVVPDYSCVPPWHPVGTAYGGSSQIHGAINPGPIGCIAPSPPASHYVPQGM
# In short: (§1)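 Fragment (200 µM) or vehicle was incubated for 3 h with triplicate HEK293T lysate samples of 495 µg, which were then treated with Biotin-Ahx-Ub-VS at 0.5 µM final for 1 h. Labelled DUBs were enriched on NeutrAvidin, digested with LysC and trypsin, and analysed by diaPASEF LC-MS/MS. Values are average log2 fragment/vehicle ratios from an unpaired t-test on global-median-normalised Spectronaut label-free quantities, using proteins with ≥2 unique peptides.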
# [2] = biological target: ATXN3 (UniProt P54252)
# In short: as §1
# [3] = biological target: T2, BAP1 (UniProt Q92560)
# T2 sequence (whole entry): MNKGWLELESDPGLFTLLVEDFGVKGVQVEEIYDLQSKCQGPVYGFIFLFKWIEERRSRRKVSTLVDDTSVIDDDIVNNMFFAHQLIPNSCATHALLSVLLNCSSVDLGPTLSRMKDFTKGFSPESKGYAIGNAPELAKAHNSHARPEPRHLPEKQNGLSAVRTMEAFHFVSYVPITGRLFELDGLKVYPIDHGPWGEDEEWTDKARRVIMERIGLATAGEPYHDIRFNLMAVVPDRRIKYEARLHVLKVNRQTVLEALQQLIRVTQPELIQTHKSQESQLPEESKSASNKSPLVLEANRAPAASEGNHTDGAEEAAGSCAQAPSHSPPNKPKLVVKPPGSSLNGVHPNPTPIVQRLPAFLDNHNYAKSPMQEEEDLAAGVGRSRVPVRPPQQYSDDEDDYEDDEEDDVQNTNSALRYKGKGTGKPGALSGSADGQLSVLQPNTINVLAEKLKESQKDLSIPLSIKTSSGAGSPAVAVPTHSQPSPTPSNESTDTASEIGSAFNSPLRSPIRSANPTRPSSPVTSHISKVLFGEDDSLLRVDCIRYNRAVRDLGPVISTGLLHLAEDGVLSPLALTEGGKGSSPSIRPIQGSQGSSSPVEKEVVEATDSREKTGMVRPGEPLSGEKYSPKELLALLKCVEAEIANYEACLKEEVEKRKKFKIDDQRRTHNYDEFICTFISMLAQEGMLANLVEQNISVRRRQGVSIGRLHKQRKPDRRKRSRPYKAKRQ
# In short: as §1
# [4] = biological target: EIF3F (UniProt O00303)
# In short: as §1
# [5] = biological target: EIF3H (UniProt O15372)
# In short: as §1
# [6] = biological target: T3, FAM105A (UniProt Q9NUU6)
# T3 sequence (whole entry): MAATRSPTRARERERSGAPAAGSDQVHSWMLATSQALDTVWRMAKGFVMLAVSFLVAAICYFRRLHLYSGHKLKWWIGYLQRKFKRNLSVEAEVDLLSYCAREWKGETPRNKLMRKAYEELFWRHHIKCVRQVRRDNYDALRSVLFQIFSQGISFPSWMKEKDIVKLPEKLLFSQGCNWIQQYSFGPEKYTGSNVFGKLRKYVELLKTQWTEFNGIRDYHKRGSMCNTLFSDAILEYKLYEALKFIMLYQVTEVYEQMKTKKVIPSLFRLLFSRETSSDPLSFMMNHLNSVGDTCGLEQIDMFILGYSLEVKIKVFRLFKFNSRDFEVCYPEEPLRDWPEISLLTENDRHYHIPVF
# In short: as §1
# [7] = biological target: OTUB1 (UniProt Q96FW1)
# In short: as §1
# [8] = biological target: T4, OTUD4 (UniProt Q01804)
# T4 sequence (whole entry): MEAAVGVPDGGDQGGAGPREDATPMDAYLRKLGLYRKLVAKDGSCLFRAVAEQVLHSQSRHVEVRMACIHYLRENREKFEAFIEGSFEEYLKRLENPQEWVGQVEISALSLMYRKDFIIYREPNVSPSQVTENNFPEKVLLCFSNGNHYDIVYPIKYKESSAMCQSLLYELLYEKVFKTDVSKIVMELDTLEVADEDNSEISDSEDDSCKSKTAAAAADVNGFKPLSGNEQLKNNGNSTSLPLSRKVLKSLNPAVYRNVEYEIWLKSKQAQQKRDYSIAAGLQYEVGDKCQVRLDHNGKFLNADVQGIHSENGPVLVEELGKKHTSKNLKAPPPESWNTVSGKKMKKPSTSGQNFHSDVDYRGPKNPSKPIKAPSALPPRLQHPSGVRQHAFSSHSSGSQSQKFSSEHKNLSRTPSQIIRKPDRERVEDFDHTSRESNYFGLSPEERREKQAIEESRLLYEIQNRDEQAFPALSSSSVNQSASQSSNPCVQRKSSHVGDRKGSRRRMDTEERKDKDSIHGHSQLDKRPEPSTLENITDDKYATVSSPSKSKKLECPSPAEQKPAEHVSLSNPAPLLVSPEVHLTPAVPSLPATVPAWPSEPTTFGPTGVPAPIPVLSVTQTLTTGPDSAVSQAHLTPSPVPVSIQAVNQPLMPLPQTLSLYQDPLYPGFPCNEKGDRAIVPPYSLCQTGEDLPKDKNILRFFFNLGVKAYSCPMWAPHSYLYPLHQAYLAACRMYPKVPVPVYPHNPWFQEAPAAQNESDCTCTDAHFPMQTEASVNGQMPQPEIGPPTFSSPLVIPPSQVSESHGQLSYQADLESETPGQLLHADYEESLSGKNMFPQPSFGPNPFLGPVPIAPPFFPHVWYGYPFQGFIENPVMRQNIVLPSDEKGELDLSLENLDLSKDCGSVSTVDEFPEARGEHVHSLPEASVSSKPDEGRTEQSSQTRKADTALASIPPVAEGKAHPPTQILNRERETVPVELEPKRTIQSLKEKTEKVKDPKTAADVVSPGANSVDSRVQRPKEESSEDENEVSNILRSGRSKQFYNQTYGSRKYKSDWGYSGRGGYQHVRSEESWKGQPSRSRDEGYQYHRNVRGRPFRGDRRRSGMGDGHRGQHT
# In short: as §1
# [9] = biological target: T5, OTUD5 (UniProt Q96G74)
# T5 sequence (whole entry): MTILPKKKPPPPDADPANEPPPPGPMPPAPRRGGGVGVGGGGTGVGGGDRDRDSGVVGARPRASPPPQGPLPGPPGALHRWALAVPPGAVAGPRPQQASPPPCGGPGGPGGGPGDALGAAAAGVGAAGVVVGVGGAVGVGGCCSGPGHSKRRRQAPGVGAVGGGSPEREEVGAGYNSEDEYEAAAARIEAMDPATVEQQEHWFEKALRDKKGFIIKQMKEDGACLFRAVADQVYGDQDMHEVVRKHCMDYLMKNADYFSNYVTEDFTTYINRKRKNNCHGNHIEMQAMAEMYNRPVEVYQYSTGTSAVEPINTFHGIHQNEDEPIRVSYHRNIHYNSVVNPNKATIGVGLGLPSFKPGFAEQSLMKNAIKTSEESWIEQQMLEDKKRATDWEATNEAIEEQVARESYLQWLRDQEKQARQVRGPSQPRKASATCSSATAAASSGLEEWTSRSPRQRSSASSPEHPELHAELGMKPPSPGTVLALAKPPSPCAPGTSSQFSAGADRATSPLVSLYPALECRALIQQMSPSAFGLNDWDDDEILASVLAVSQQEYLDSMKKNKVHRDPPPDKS
# In short: as §1
# ATXN3, sequence (P54252 whole entry): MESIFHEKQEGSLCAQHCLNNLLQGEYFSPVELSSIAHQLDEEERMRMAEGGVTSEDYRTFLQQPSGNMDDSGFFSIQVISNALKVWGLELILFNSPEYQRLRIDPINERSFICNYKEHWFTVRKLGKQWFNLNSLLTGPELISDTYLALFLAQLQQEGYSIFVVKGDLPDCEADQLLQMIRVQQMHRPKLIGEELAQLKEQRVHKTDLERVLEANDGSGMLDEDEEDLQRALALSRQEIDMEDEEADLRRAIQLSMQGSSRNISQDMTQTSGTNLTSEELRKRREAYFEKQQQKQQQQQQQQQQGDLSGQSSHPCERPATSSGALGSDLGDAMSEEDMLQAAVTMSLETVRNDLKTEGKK
# EIF3F, sequence (O00303 whole entry): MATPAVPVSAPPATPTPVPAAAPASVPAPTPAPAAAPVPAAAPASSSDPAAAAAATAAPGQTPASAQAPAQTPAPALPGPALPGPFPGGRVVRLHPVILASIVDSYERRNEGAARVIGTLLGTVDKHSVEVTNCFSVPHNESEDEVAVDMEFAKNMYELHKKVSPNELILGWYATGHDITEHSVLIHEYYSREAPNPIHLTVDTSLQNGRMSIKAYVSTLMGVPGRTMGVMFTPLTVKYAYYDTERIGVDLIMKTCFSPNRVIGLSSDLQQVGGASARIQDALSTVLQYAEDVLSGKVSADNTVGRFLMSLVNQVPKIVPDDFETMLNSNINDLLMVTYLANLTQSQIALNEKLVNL
# OTUB1, sequence (Q96FW1 whole entry): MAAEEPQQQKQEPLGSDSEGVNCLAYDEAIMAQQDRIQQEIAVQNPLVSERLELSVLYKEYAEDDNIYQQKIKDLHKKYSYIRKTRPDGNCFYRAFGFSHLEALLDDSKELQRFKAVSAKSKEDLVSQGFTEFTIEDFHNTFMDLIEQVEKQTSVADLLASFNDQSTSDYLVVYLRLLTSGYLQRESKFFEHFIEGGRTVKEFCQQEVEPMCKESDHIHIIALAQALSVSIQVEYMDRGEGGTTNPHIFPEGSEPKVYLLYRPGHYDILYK
# EIF3H, sequence (O15372 whole entry): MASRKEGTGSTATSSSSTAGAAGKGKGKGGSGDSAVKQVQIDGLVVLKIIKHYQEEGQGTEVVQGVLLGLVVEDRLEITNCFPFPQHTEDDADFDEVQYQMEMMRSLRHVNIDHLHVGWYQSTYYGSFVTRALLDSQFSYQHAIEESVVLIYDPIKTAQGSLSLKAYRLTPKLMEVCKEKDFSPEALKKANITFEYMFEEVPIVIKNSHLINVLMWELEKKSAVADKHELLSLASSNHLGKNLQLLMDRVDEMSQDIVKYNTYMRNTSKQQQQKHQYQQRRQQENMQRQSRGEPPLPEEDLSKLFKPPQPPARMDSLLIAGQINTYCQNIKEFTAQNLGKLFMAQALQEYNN
compound,measurement,setting,value
O=C(CCl)N1CCC(c2nc3ccccc3o2)CC1,log2 ratio of Biotin-Ahx-Ub-VS probe labelling,[1],-0.377
same,log2 ratio of Biotin-Ahx-Ub-VS probe labelling,[2],-0.627
same,log2 ratio of Biotin-Ahx-Ub-VS probe labelling,[3],-1.64 (active)
same,log2 ratio of Biotin-Ahx-Ub-VS probe labelling,[4],-0.00792
same,log2 ratio of Biotin-Ahx-Ub-VS probe labelling,[5],0.264
same,log2 ratio of Biotin-Ahx-Ub-VS probe labelling,[6],0.258
same,log2 ratio of Biotin-Ahx-Ub-VS probe labelling,[7],0.109
same,log2 ratio of Biotin-Ahx-Ub-VS probe labelling,[8],-0.417
same,log2 ratio of Biotin-Ahx-Ub-VS probe labelling,[9],-0.841

# Reference: the supplement of paper PMC11732987, “Enantioselective OTUD7B fragment discovery through chemoproteomics screening and high-throughput optimisation” (Communications Chemistry, 2025)
